The results in this text go back to PubChem BioAssay AID1468 (National Center for Advancing Translational Sciences (NCATS), 2008).

Values joined by “and” are separate entries in the source; they are usually repeats but may differ in a detail not shown here. Equal entries are not always repeated. About 1,100 (0.39%) of roughly 280,000 compounds were called active. About 7% were inconclusive and are not listed. The call rests on the fitted dose curve; in most records, active means well fitted inhibition curve with a large enough effect; inconclusive means small, poorly fitted or top-dose-only effect, or effect the other way; inactive means flat fitted curve, though single readings scatter. Shown is part of a subset that was picked to be rich in actives. A call without a number means that no potency is given here.
Potency means the concentration at half of the fitted maximal effect.

The target in this assay is Microtubule-associated protein tau (Homo sapiens) (UniProt P10636). In words: qHTS for Inhibitors of Tau Fibril Formation, Fluorescence Polarization. Further: nearly all actives have a fitted effect of over 55% in size. Particulars: K18 P301L tau heparin fibrillization, Alexa594 FP, 6 h; series mostly up to 57.7 µM. Summed up: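 Compound effects on tau fibrillization are measured by Alexa 594 fluorescence polarization (ex 555, em 632 nm). K18 P301L tau is used at 15 uM with 0.24 uM labeled tracer, and 20 uM heparin induces aggregation over 6 hr at 37 C.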
Sequence of Microtubule-associated protein tau (Homo sapiens) (P10636 561-689 P618L limits assumed): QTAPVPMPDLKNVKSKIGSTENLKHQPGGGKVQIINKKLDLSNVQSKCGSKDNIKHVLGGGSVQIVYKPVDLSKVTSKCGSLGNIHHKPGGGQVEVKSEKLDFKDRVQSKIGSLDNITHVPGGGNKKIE
Background: In qHTS, concentration-response curves come from the screen itself.
On to `CCOc1ccc(-c2nonc2NC(=O)c2oc3ccc(CC)cc3c2C)cc1`, for which the Potency result was “inactive”.

As to `CC(C)C[C@H](NC(=O)Nc1cccc(C(F)(F)F)c1)C(=O)O`, the Potency entry is “inactive”.

With `O=C(Nc1ccccc1)Nc1ccccc1C(=O)NCc1ccco1`, the Potency result was “inactive”.

For the molecule `Fc1ccc(C(Nc2ccc(Cl)c(C(F)(F)F)c2)c2nnc(-c3ccccc3)o2)cc1` (configuration not stated), the Potency entry is “inactive”.

For the molecule `CC(C)(C)c1nnc(NC(=O)C2c3ccccc3Oc3ccccc32)s1`, the Potency is 15.8 µM (active).

With `Cc1ccc(C)c(N2CCN(c3ccc4cc(S(=O)(=O)N5CCC(C)CC5)ccc4n3)CC2)c1`, the Potency result was “inactive”.

In the case of `CCOC(=O)c1ccc(NC2=CC(c3ccc(OCC)cc3)N(c3ccc(C(=O)OCC)cc3)C2=O)cc1` (configuration not stated), the Potency result was “inactive”.

Regarding `CSc1ncc(Cl)c(C(=O)Nc2ccc(S(=O)(=O)N3CCCC(C)C3)cc2)n1` (configuration not stated), the Potency entry was “inactive”.

With `Cc1cccc(Nc2cc(C)nc(-n3nc(C)cc3C)n2)c1`, the Potency entry was “inactive”.

On to `COc1ccc(OC)c(-c2noc(N3CCN(c4cc(Cl)ccc4C)CC3)n2)c1`, for which the Potency result is “inactive”.

Consider `COc1ccc2c(Sc3ccc(C)cc3)c(C(=O)NC(C)c3ccccc3)[nH]c2c1` (configuration not stated), for which the Potency entry is “inactive”.

With `CSc1nc(-c2ccccc2)nc(C(Cl)Cl)n1`, the Potency entry is “inactive”.

As for `CCOC(=O)c1cnc2[nH]c3ccccc3n2c1=O`, the Potency entry was “inactive”.

Consider `CCOC(=O)c1cccc(NS(=O)(=O)c2cc(-c3cnc(C)o3)ccc2OC)c1`, for which the Potency result is “inactive”.

In the case of `CC(NC(=O)c1cc(Sc2ccc(F)cc2F)nc2ccccc12)c1ccccc1` (configuration not stated), the Potency result was “inactive”.

For the molecule `CCN(CC)CCNC(=O)c1cc2c(=O)oc3ccc(C)cc3c2s1`, the Potency entry was “inactive”.

As for `COc1ccc2c(c1)c(N1CCCC1=O)c(C(=O)Nc1ccccc1C(F)(F)F)n2C`, the Potency entry is “inactive”.

Regarding `O=C(NCC(c1cccnc1)N1CCc2ccccc21)c1cccc(C(F)(F)F)c1` (configuration not stated), the Potency result was “inactive”.

As for `Cc1nn(C)c2c1c(C(F)(F)F)cc(=O)n2C(C)C(=O)NCc1ccc(Cl)cc1` (configuration not stated), the Potency entry was “inactive”.

Regarding `Cc1ccc(Cn2c(=O)n(CCCC(=O)NCc3ccccc3Cl)c(=O)c3ccccc32)cc1`, the Potency result was “inactive”.

Consider `CCC(C)(C)NC(=O)C1c2ccccc2Oc2ccccc21`, for which the Potency entry was “inactive”.

On to `Cc1c(C(=O)N2CCCC2)oc2c1-c1nn(CC(=O)NCc3ccc(OC(C)C)cc3)cc1CC2`, for which the Potency entry was “inactive”.

For the molecule `CCc1ccc(-c2cc(C(=O)NCc3ccco3)c3ccccc3n2)s1`, the Potency is 28.2 µM (active).

For `COc1ccc(N2C(=O)CSC23C(=O)N(Cc2cccc(F)c2)c2ccccc23)cc1Cl` (configuration not stated), the Potency entry is “inactive”.

On to `COc1ccccc1CNC(=O)CCn1c(=O)c2ccccc2n(CC(=O)Nc2ccc(Br)cc2F)c1=O`, for which the Potency entry was “inactive”.

Turning to `CC(=O)c1cccc(S(=O)(=O)N2CCC(n3nnc4cc(F)ccc43)CC2)c1`, the Potency entry is “inactive”.

With `Cc1ccc(Cn2cc(CCC(=O)NCc3ccc(OC(C)C)cc3)c3ccccc32)cc1`, the Potency result was “inactive”.

As for `CCN(CC)c1ccc(/C=N/Nc2nc(C)cc(C)n2)c(O)c1`, the Potency result was “inactive”.

For `CCOC(=O)c1ccc(NC(=O)CSc2nc3c([nH]c4ccccc43)c(=O)n2C)cc1`, the Potency result was “inactive”.

For the molecule `O=C(Nc1ccc(-c2nc3cc(NC(=O)c4ccccc4Cl)ccc3o2)cc1)c1ccccc1Cl`, the Potency entry was “inactive”.

Regarding `Cc1ccc(CNS(=O)(=O)c2ccc(C(=O)N(C)C)s2)cc1`, the Potency entry is “inactive”.

As to `O=C(Nc1ccccc1)Nc1nnc(COc2ccccc2F)s1`, the Potency is 14.1 µM (active).

For `COc1ccc2c(c1OC)C(=O)OC2Nc1nc(-c2ccccc2)cs1` (configuration not stated), the Potency was 31.6 µM (active).

Take `Cn1ccc(NC(=O)Nc2ccc(Cl)cc2)n1`: the Potency result was “inactive”.

For the molecule `Cc1cc(C)c2oc(C(=O)Nc3c(C(=O)Nc4ccccc4)oc4ccccc34)cc(=O)c2c1`, the Potency result was “inactive”.

For the molecule `O=C(CSc1nnnn1-c1ccc(O)cc1)N1N=C(c2ccc3ccccc3c2)CC1c1ccccc1` (configuration not stated), the Potency is 25.1 µM (active).

As to `CCN1C(=O)c2ccccc2S(=O)c2ccc(C(=O)NCc3ccc(F)cc3)cc21` (configuration not stated), the Potency result is “inactive”.

For the molecule `O=C(CCN1C(=O)/C(=C/c2cccs2)SC1=S)NNC(=O)c1cccc(O)c1`, the Potency was 35.5 µM (active).

Take `CC(C)(C)OC(=O)N1CCC(c2c(C(=O)Nc3ccc4c(c3)OCO4)cnn2-c2ccccc2)CC1`: the Potency result is “inactive”.

Turning to `Cc1cc(C)c2sc(NC(=O)c3ccc(S(=O)(=O)N4CCCC4)cc3)nc2c1`, the Potency result was “inactive”.

In the case of `Cc1ccc(NC(=O)Nc2sc3nc4n(c(=O)c3c2C)CCC(C)CC4)c(Cl)c1` (configuration not stated), the Potency entry is “inactive”.

Regarding `Cc1ccc(N(C)C(=O)C2CCN(S(=O)(=O)c3ccc4c(c3)CCCN4C(=O)C3CCC3)CC2)cc1`, the Potency entry is “inactive”.

Consider `Cc1ccnc(-n2sc3ccccc3c2=O)n1`, for which the Potency was 25.1 µM (active).

For the molecule `CCN(CC)S(=O)(=O)c1ccc2[nH]cc(C(=O)NCCc3ccccc3)c(=O)c2c1`, the Potency is 12.6 µM (active) and 14.1 µM (active).

`Cc1c(C(=O)NCc2ccccc2Br)oc2ccc3c(c12)C(=O)CC(C)(C)O3`: the Potency entry was “inactive”.

For `CC(C)c1ccc2oc(-c3cc(NC(=O)c4cccs4)ccc3Cl)nc2c1`, the Potency is 12.6 µM (active).

For the molecule `COc1ccc(N(CC(=O)NCCc2ccc(Cl)cc2)S(=O)(=O)c2c(C)nn(C)c2C)cc1`, the Potency result is “inactive”.

With `COc1cccc(Nc2nc3ccccc3c3nncn23)c1`, the Potency result was “inactive”.

With `COc1ccc(-n2c(=O)c3c(c4cc(OC)ccc4n3C)n(Cc3cccc(C)c3)c2=O)cc1`, the Potency entry was “inactive”.

`Cc1nnc(N2CCC(C(=O)Nc3ccc(F)cc3)CC2)c2nn(-c3ccc(Cl)cc3)c(C)c12`: the Potency entry is “inactive”.

Consider `COc1ccc(OC)c(CNC(=O)Cn2nc(C)c3c(C)n(-c4ccccc4)nc3c2=O)c1`, for which the Potency result is “inactive”.

As for `Cc1cc(C)c(NC(=O)CCc2c(C)nc3c(c(C)nn3C(C)(C)C)c2C)c(C)c1`, the Potency result was “inactive”.
